Reference: the supplement of paper PMC10338343
± gives the standard deviation.

tested on: MILI (PIWIL2) piRISC loaded with piRNA #1 (26 nt); assay: pre-steady-state target cleavage rate (min^-1); guide: piRNA #1 5'p-UGAGGUAGUAGGUUGUAUAGUAUCCA; MIWI and MILI are mouse PIWI proteins and EfPiwi is from a freshwater sponge; tags in brackets are library labels; higher = faster piRNA-guided slicing of the target; conditions: auxiliary factor: 500 nM mouse GTSF1
How it was run: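 The pre-steady-state cleavage rate was calculated from a burst-and-steady-state fit. Data came from Cleave-'n-Seq, in which […] transcribed, DNA-blocked target RNA library was mixed with 1 nM active affinity-purified piRISC carrying one synthetic guide, with or without 500 nM GTSF1 partner protein, in HEPES–potassium acetate buffer at 33 °C for 0–8 or 0–960 min. Uncleaved targets were sequenced and normalised to depth and to weakly complementary targets, three trials were pooled, and k3 was capped at 0.0001 min^-1.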
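Further: 1 nM active piRISC with 0.1 nM target library at 33 °C single turnover.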

Sequence | pre-steady-state target cleavage rate
GGAGUGGAUACUUUACAACCUACUACCACA | 0.0946 ± 0.011
GGAGACCUAUCUAUAGUACCUACUACCUCA | 0.092 ± 0.014
GGAGACCUAUCUAAACAACCUACUACCACA | 0.0926 ± 0.013
GGAGUGCAUACUAUACAACCUAGUACCUCA | 0.0477 ± 0.0091
GGAGACCUAUGAAUACAACGUACUUCCUCA | 0.00328 ± 0.0027
GGAGACCUAUGAUAACAACCUACUACCUCU [g2:g16:cont:t1U] | 0.00588 ± 0.0024
GGAGACCUAUGAUUACAACCUACUACCUAA | 0.00444 ± 0.003
GGAGACCUAUGAUAUGUUCCUACUAGCUCA | < 0.0001
GGAGACCUAAGUAUACAACCUAGUACCUCA | 0.0133 ± 0.0034
GGAGACCUAACUAUUCAAGCUACUACCUCA | 0.217 ± 0.027
GGAGACCUAUGAAUACAACCUCCUACCUCA | 0.00498 ± 0.0023
GGAGACCUAUCUAUACAACCUAGUACCACA | 0.00922 ± 0.0045
GGAGACCUAUGUAUACAACCUACUUGCUCA | 0.0104 ± 0.0037
GGAGUGGAUACUAUAUCAACCUACUACCUCA | 0.143 ± 0.013
GGAGACCUUAGAUUACAACCUACUACCUCA | 0.0208 ± 0.007
GGAGACCUAUGAUAUGAUCCUACUACCACA | < 0.0001
GGAGACCUUAGUAUACAACCUACAACCUCA | 0.0865 ± 0.013
GGAGACCUAUGAAUACAUCCUACUUCCUCA | 0.00892 ± 0.0025
GGAGACCUAUCUAUACAUCCUACUAGCUCA | 0.125 ± 0.019
GGAGACGAUACAAUAGAACCUACUACCUCA | 0.178 ± 0.014

Sequence | pre-steady-state target cleavage rate
GGAGUGGAUACUAUUGUACCUACUACCUCA | 0.115 ± 0.0083
GGAGACCAUACUAUUCAACCUUCUACCUCA | 0.00695 ± 0.0026
GGAGACCUAUCUAUACAACCUACUACCAUCA | 0.123 ± 0.016
GGAGACCUUACAAUACAACCAACUACCUCA | 0.00567 ± 0.0032
GGAGACCUUACUAUACAUCCUACUAGCUCA | 0.2 ± 0.024
GGAGACCUAUGUAAACAACCUACUUCCUCA | 0.00599 ± 0.002
GGAGACCUAUCUAUAGAACCUACUACCUCA | 0.0821 ± 0.013
GGAGACCUAUCUAUACAACUACUACCUCA | 0.00292 ± 0.0024
GGAGACCUAAGAUUACAACCUACUACCUCA | 0.0144 ± 0.0043
GGAGAGGAUUCUAUACAACCUACAACCUCA | 0.0904 ± 0.012
GGAGACCUUACUAUUGUACCUACUACCUCA | 0.0232 ± 0.0049
GGAGACCUAUCUAUUCAACCUACUAGCUCA | 0.0826 ± 0.014
GGAGUGGAUACUAUACAUGCUACUACCUCA | 0.109 ± 0.0081
GGAGACCUAUGAUAACAUCCUACUAGCUCA | 0.00409 ± 0.0032
GGAGACCUAUCUAUACAACGUACUACCUGA | 0.00689 ± 0.0021
GGAGACCUAAGUAUACUACCUACUACCUCA | 0.0377 ± 0.0069
GGAGACCUAUGAUUACGACCUACUACCUCA | 0.00341 ± 0.003
GGAGACGAUACUAUUGUACCUACUACCUCA | 0.119 ± 0.0095
GGAGACCUAACUAUACAUCGUACUACCUCA | 0.0246 ± 0.0074
GGAGACCUAUCUAUACUACCUAGUACCUCA | 0.0113 ± 0.0036
